According to PubChem BioAssay AID1159580 (chemical genetic matrix, 2015):
Where “and” joins values, the source holds several entries; their conditions need not be identical. Equal values may be shown once. Among all 5,500 compounds or so, about 2,000 (36%) were called active. About 18% were inconclusive and are not listed. No stated cut-off is given here; in the data, active means normalized growth mostly below about 0.91 (no sharp cut-off); inconclusive means no clear call, values can overlap the other calls; inactive means mostly above about 0.92. Some of the results follow.

Assay: chemical genetic growth profiling, strain panel (AID 1159580);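 further: tested at 20 µM; growth read once vehicle control cultures reached saturation at 30 °C; 1 = growth at the plate median or of vehicle wells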
Details: growth OD

Measured: normalized growth

CC[N+](CC)(CC)CCOc1cccc(OCC[N+](CC)(CC)CC)c1OCC[N+](CC)(CC)CC
inactive: S. cerevisiae deletion strains, locus YJR066W, strain TOR1, stronger effect = lower value 0.953 | S. cerevisiae deletion strains, locus YKL009W, strain mrt4, stronger effect = lower value 0.99 | S. cerevisiae deletion strains, locus YKL068W, stronger effect = lower value 1 | S. cerevisiae deletion strains, locus YKL085W, strain MDH1 (second series), stronger effect = lower value 1.02 | S. cerevisiae deletion strains, locus YKL085W, strain MDH1, stronger effect = lower value 1.02 | S. cerevisiae deletion strains, locus YKL160W, strain elf1, stronger effect = lower value 1.04 | S. cerevisiae deletion strains, locus YKR001C, strain vps1, stronger effect = lower value 1 | S. cerevisiae deletion strains, locus YKR026C, strain gcn3, stronger effect = lower value 1.01 | S. cerevisiae deletion strains, locus YKR091W, strain srl3, stronger effect = lower value 1.02 | S. cerevisiae deletion strains, locus YLL001W, strain dnm1, stronger effect = lower value 1.04 | S. cerevisiae deletion strains, locus YLL026W, stronger effect = lower value 1.01 | S. cerevisiae deletion strains, locus YLL041C, strain sdh2, stronger effect = lower value 1.01 | S. cerevisiae deletion strains, locus YLR027C, strain aat2, stronger effect = lower value 1.02 | S. cerevisiae deletion strains, locus YLR039C, strain RIC1, stronger effect = lower value 1.11 | S. cerevisiae deletion strains, locus YLR058C, strain SHM2, stronger effect = lower value 1.03 | S. cerevisiae deletion strains, locus YLR102C, strain apc9, stronger effect = lower value 1.01 | S. cerevisiae deletion strains, locus YLR113W, strain HOG1, stronger effect = lower value 0.977 | S. cerevisiae deletion strains, locus YLR221C, strain rsa3, stronger effect = lower value 1.02 | S. cerevisiae deletion strains, locus YLR258W, strain gsy2, stronger effect = lower value 1.01 | S. cerevisiae deletion strains, locus YLR262C, strain YPT6 (second series), stronger effect = lower value 1.05 | S. cerevisiae deletion strains, locus YLR262C, strain YPT6, stronger effect = lower value 1.07 | S. cerevisiae deletion strains, locus YLR268W, strain sec22, stronger effect = lower value 1.01 | S. cerevisiae deletion strains, locus YLR320W, strain mms22, stronger effect = lower value 1.03 | S. cerevisiae deletion strains, locus YLR330W, strain CHS5, stronger effect = lower value 1.01 | S. cerevisiae deletion strains, locus YLR342W, strain FKS1 (second series), stronger effect = lower value 0.996 | S. cerevisiae deletion strains, locus YLR342W, strain FKS1, stronger effect = lower value 1.02 | S. cerevisiae deletion strains, locus YLR357W, strain rsc2, stronger effect = lower value 1 | S. cerevisiae deletion strains, locus YLR370C, strain arc18, stronger effect = lower value 1.01 | S. cerevisiae deletion strains, locus YLR371W, strain rom2, stronger effect = lower value 1.01 | S. cerevisiae deletion strains, locus YLR384C, strain iki3, stronger effect = lower value 1.02 | S. cerevisiae deletion strains, locus YLR418C, strain cdc73, stronger effect = lower value 1.02 | S. cerevisiae deletion strains, locus YML016C, strain PPZ1, stronger effect = lower value 1.01 | S. cerevisiae deletion strains, locus YML032C, strain rad52, stronger effect = lower value 1 | S. cerevisiae deletion strains, locus YML120C, strain ndi1, stronger effect = lower value 1.03 | S. cerevisiae deletion strains, locus YML124C, strain tub3, stronger effect = lower value 1.01 | S. cerevisiae deletion strains, locus YMR058W, strain fet3, stronger effect = lower value 1.01 | S. cerevisiae deletion strains, locus YMR078C, strain ctf18, stronger effect = lower value 1.02 | S. cerevisiae deletion strains, locus YMR125W, strain sto1, stronger effect = lower value 1.01 | S. cerevisiae deletion strains, locus YMR129W, stronger effect = lower value 1.01 | S. cerevisiae deletion strains, locus YMR205C, strain PFK2, stronger effect = lower value 1.03 | S. cerevisiae deletion strains, locus YMR223W, strain ubp8, stronger effect = lower value 1.02 | S. cerevisiae deletion strains, locus YMR231W, strain pep5, stronger effect = lower value 1.01 | S. cerevisiae deletion strains, locus YMR263W, strain SAP30, stronger effect = lower value 0.995 | S. cerevisiae deletion strains, locus YMR307W, strain GAS1, stronger effect = lower value 1.02 | S. cerevisiae deletion strains, locus YNL067W, strain RPL9B, stronger effect = lower value 1.01 | S. cerevisiae deletion strains, locus YNL071W, strain lat1, stronger effect = lower value 1.01 | S. cerevisiae deletion strains, locus YNL128W, strain TEP1, stronger effect = lower value 1.02 | S. cerevisiae deletion strains, locus YNL153C, strain GIM3, stronger effect = lower value 1.01 | S. cerevisiae deletion strains, locus YNL175C, strain NOP13, stronger effect = lower value 0.987 | S. cerevisiae deletion strains, locus YNL183C, strain NPR1, stronger effect = lower value 0.969 | S. cerevisiae deletion strains, locus YNL197C, strain WHI3, stronger effect = lower value 0.987 | S. cerevisiae deletion strains, locus YNL209W, strain ssb2, stronger effect = lower value 1.02 | S. cerevisiae deletion strains, locus YNL224C, strain SQS1, stronger effect = lower value 0.997 | S. cerevisiae deletion strains, locus YNL233W, strain BNI4, stronger effect = lower value 1.02 | S. cerevisiae deletion strains, locus YNL248C, strain rpa49, stronger effect = lower value 1 | S. cerevisiae deletion strains, locus YNL250W, strain rad50, stronger effect = lower value 1.05 | S. cerevisiae deletion strains, locus YNL271C, strain bni1, stronger effect = lower value 1.01 | S. cerevisiae deletion strains, locus YNL298W, strain CLA4, stronger effect = lower value 1.01 | S. cerevisiae deletion strains, locus YNL307C, strain MCK1, stronger effect = lower value 1.02 | S. cerevisiae deletion strains, locus YNL322C, strain KRE1 (second series), stronger effect = lower value 1.02 | S. cerevisiae deletion strains, locus YNL322C, strain KRE1, stronger effect = lower value 1 and 1.01 | S. cerevisiae deletion strains, locus YNR049C, strain mso1, stronger effect = lower value 1.02 | S. cerevisiae deletion strains, locus YNR052C, strain pop2, stronger effect = lower value 1.02 | S. cerevisiae deletion strains, locus YOL006C, strain TOP1, stronger effect = lower value 1.04 | S. cerevisiae deletion strains, locus YOL012C, strain htz1 0.763 | S. cerevisiae deletion strains, locus YOL147C, strain pex11, stronger effect = lower value 1 | S. cerevisiae deletion strains, locus YOR001W, strain rrp6, stronger effect = lower value 1 | S. cerevisiae deletion strains, locus YOR061W, strain CKA2, stronger effect = lower value 1.01 | S. cerevisiae deletion strains, locus YOR069W, strain VPS5, stronger effect = lower value 1.01 | S. cerevisiae deletion strains, locus YOR070C, strain gyp1, stronger effect = lower value 1.02 | S. cerevisiae deletion strains, locus YOR080W, strain dia2, stronger effect = lower value 1.02 | S. cerevisiae deletion strains, locus YOR083W, strain WHI5 (second series), stronger effect = lower value 0.998 | S. cerevisiae deletion strains, locus YOR083W, strain WHI5, stronger effect = lower value 1.04 | S. cerevisiae deletion strains, locus YOR106W, strain vam3, stronger effect = lower value 1.02 | S. cerevisiae deletion strains, locus YOR136W, strain idh2, stronger effect = lower value 1 | S. cerevisiae deletion strains, locus YOR144C, strain elg1, stronger effect = lower value 1.01 | S. cerevisiae deletion strains, locus YOR184W, strain ser1, stronger effect = lower value 1.04 | S. cerevisiae deletion strains, locus YOR231W, strain MKK1, stronger effect = lower value 1 | S. cerevisiae deletion strains, locus YOR265W, strain rbl2, stronger effect = lower value 1.01 | S. cerevisiae deletion strains, locus YOR270C, strain vph1, stronger effect = lower value 1.04 | S. cerevisiae deletion strains, locus YOR290C, strain snf2, stronger effect = lower value 0.958 | S. cerevisiae deletion strains, locus YOR316C, strain cot1, stronger effect = lower value 1.02 | S. cerevisiae deletion strains, locus YPL051W, strain arl3, stronger effect = lower value 1.01 | S. cerevisiae deletion strains, locus YPL055C, strain LGE1, stronger effect = lower value 1.02 | S. cerevisiae deletion strains, locus YPL078C, strain atp4, stronger effect = lower value 1.02 | S. cerevisiae deletion strains, locus YPL106C, strain sse1, stronger effect = lower value 1.02 | S. cerevisiae deletion strains, locus YPL240C, strain hsp82, stronger effect = lower value 1 | S. cerevisiae deletion strains, locus YPL256C, strain CLN2, stronger effect = lower value 1.05 | S. cerevisiae deletion strains, locus YPR119W, strain clb2, stronger effect = lower value 1.02 | S. cerevisiae deletion strains, locus YPR141C, strain kar3, stronger effect = lower value 1.02 | S. cerevisiae deletion strains, locus YPR163C, strain tif3, stronger effect = lower value 1.02 | S. cerevisiae deletion strains, locus YPR167C, strain met16, stronger effect = lower value 1.02 | S. cerevisiae deletion strains, strain wtn01, stronger effect = lower value 0.996 | S. cerevisiae strains, strain wild type, stronger effect = lower value 1.01
